Measurements published in PubChem BioAssay AID1159580 (chemical genetic matrix, 2015).
The whole screen tested about 5,500 compounds, of which about 2,000 (36%) were called active. Another 18% or so got no clear call; they are omitted. Cut-off read from the data, not from the text of the source: active = normalized growth mostly below about 0.91 (no sharp cut-off); inconclusive = no clear call, values can overlap the other calls; inactive = mostly above about 0.92. Some of the results follow.

Experiment: chemical genetic growth profiling, strain panel (AID 1159580);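 note: tested at 20 µM; growth read once vehicle control cultures reached saturation at 30 °C; 1 = growth at the plate median or of vehicle wells; lower values mean less growth of the strain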
Settings: growth OD
[1] = S. cerevisiae deletion strains, locus YAL040C, strain CLN3, stronger effect = lower value
[2] = S. cerevisiae deletion strains, locus YCL061C, strain MRC1 (second series), stronger effect = lower value
[3] = S. cerevisiae deletion strains, locus YDR363W, strain ESC2, stronger effect = lower value
[4] = S. cerevisiae deletion strains, locus YER002W, strain NOP16, stronger effect = lower value
[5] = S. cerevisiae deletion strains, locus YJR075W, strain HOC1, stronger effect = lower value
[6] = S. cerevisiae deletion strains, locus YMR263W, strain SAP30, stronger effect = lower value
[7] = S. cerevisiae deletion strains, locus YMR307W, strain GAS1, stronger effect = lower value
[8] = S. cerevisiae deletion strains, locus YNL153C, strain GIM3, stronger effect = lower value
[9] = S. cerevisiae deletion strains, locus YNL175C, strain NOP13, stronger effect = lower value
[10] = S. cerevisiae deletion strains, locus YNL197C, strain WHI3, stronger effect = lower value
[11] = S. cerevisiae deletion strains, locus YNL224C, strain SQS1, stronger effect = lower value
[12] = S. cerevisiae deletion strains, locus YNL322C, strain KRE1, stronger effect = lower value
[13] = S. cerevisiae deletion strains, locus YOR083W, strain WHI5 (second series), stronger effect = lower value
[14] = S. cerevisiae deletion strains, locus YPL241C, strain CIN2, stronger effect = lower value
[15] = S. cerevisiae deletion strains, locus YAL013W, strain DEP1, stronger effect = lower value
[16] = S. cerevisiae deletion strains, locus YBR229C, strain ROT2, stronger effect = lower value
[17] = S. cerevisiae deletion strains, locus YDL101C, strain DUN1, stronger effect = lower value
[18] = S. cerevisiae deletion strains, locus YGR078C, strain PAC10, stronger effect = lower value
[19] = S. cerevisiae deletion strains, locus YLR039C, strain RIC1, stronger effect = lower value
[20] = S. cerevisiae deletion strains, locus YLR262C, strain YPT6, stronger effect = lower value
[21] = S. cerevisiae deletion strains, locus YPL055C, strain LGE1, stronger effect = lower value

Measured: normalized growth

NCC1OC(O[C@@H]2[C@H](O)C(OC3C(O)C(N)CC(N)C3OC3OC(CO)C(O)C(O)C3N)O[C@@H]2CO)C(N)C(O)C1O (stereo partly drawn)
inactive: [1] 1.07 | [2] 1 | [3] 1.02 | [4] 1.02 | [5] 1 | [6] 0.997 | [7] 1 | S. cerevisiae deletion strains, locus YNL128W, strain TEP1, stronger effect = lower value 1.01 | [8] 1.03 | [9] 1.01 | [10] 1.01 | [11] 1.01 | [12] 0.993 | [13] 1.02 | [14] 1

CCc1cc2c(cc1C(=O)CC1(O)C(=O)Nc3ccc(Br)cc31)C(C)(C)CCC2(C)C (stereo not drawn)
inactive: [15] 1.01 | [16] 1.01 | S. cerevisiae deletion strains, locus YCL061C, strain MRC1, stronger effect = lower value 1.02 | [17] 1.02 | S. cerevisiae deletion strains, locus YDL134C, strain PPH21, stronger effect = lower value 1.01 | S. cerevisiae deletion strains, locus YDR150W, strain NUM1, stronger effect = lower value 0.953 | S. cerevisiae deletion strains, locus YEL061C, strain CIN8, stronger effect = lower value 0.978 | [18] 1.02 | S. cerevisiae deletion strains, locus YHR030C, strain SLT2, stronger effect = lower value 1.02 | S. cerevisiae deletion strains, locus YHR087W, strain rtc3, stronger effect = lower value 0.961 | S. cerevisiae deletion strains, locus YJR043C, strain POL32, stronger effect = lower value 1.01 | [5] 0.979 | [19] 1.03 | S. cerevisiae deletion strains, locus YLR058C, strain SHM2 (second series), stronger effect = lower value 1.01 | S. cerevisiae deletion strains, locus YLR085C, strain ARP6, stronger effect = lower value 1.02 | [20] 1.01 | S. cerevisiae deletion strains, locus YML094W, strain GIM5, stronger effect = lower value 0.997 | S. cerevisiae deletion strains, locus YMR219W, strain ESC1, stronger effect = lower value 1 | [6] 1.06 | [7] 0.959 | [8] 1.01 | S. cerevisiae deletion strains, locus YNL298W, strain CLA4 (second series), stronger effect = lower value 0.998 | [12] 1.01 | S. cerevisiae deletion strains, locus YNR030W, strain Alg12, stronger effect = lower value 1.01 | [21] 0.921 | [14] 1.02 | S. cerevisiae deletion strains, locus YPR135W, strain CTF4, stronger effect = lower value 1.06

CC(C)C(=O)c1c(C(C)C)nn2ccccc12
inactive: [15] 0.972 | [1] 1.06 | [2] 0.985 | [3] 0.995 | [4] 0.983 | [18] 0.984 | S. cerevisiae deletion strains, locus YGR229C, strain SMI1, stronger effect = lower value 0.942 | [5] 0.991 | [9] 0.985 | [10] 0.985 | [11] 0.962 | [12] 0.985 | [13] 0.936 | [21] 0.967

CC1=CCC2C3(C)C1=CC(=O)OC3CC1C(C)(C)CC(O)C(O)C12C (stereo not drawn)
inactive: S. cerevisiae deletion strains, locus YBR021W, strain FUR4, stronger effect = lower value 0.993 | [16] 1.02 | S. cerevisiae deletion strains, locus YCL029C, strain bik1, stronger effect = lower value 1 | S. cerevisiae deletion strains, locus YDL035C, strain GPR1, stronger effect = lower value 1.06 | S. cerevisiae deletion strains, locus YDL074C, strain BRE1, stronger effect = lower value 1.07 | [17] 1.01 | S. cerevisiae deletion strains, locus YDL185W, strain tfp1, stronger effect = lower value 0.996 | S. cerevisiae deletion strains, locus YDL192W, strain arf1, stronger effect = lower value 1.01 | S. cerevisiae deletion strains, locus YDR101C, strain arx1, stronger effect = lower value 1.02 | S. cerevisiae deletion strains, locus YDR162C, strain NBP2, stronger effect = lower value 1.02 | S. cerevisiae deletion strains, locus YDR318W, strain mcm21, stronger effect = lower value 0.981 | S. cerevisiae deletion strains, locus YDR388W, stronger effect = lower value 0.994 | S. cerevisiae deletion strains, locus YDR502C, strain sam2, stronger effect = lower value 0.998 | S. cerevisiae deletion strains, locus YER110C, stronger effect = lower value 0.991 | S. cerevisiae deletion strains, locus YER155C, strain BEM2, stronger effect = lower value 1 | S. cerevisiae deletion strains, locus YER167W, strain BCK2, stronger effect = lower value 1.03 | S. cerevisiae deletion strains, locus YGL078C, strain dbp3, stronger effect = lower value 1 | S. cerevisiae deletion strains, locus YGL086W, strain mad1, stronger effect = lower value 0.995 | S. cerevisiae deletion strains, locus YGL248W, strain PDE1, stronger effect = lower value 1.01 | S. cerevisiae deletion strains, locus YGR135W, strain pre9, stronger effect = lower value 0.979 | S. cerevisiae deletion strains, locus YGR252W, strain gcn5, stronger effect = lower value 0.96 | S. cerevisiae deletion strains, locus YHR079C, strain IRE1 (second series), stronger effect = lower value 0.989 | S. cerevisiae deletion strains, locus YHR094C, strain hxt1, stronger effect = lower value 0.99 | S. cerevisiae deletion strains, locus YHR129C, strain ARP1, stronger effect = lower value 1.01 | S. cerevisiae deletion strains, locus YHR200W, strain rpn10, stronger effect = lower value 0.983 | S. cerevisiae deletion strains, locus YIL066C, strain RNR3, stronger effect = lower value 1.05 | S. cerevisiae deletion strains, locus YIL073C, strain SPO22, stronger effect = lower value 1 | S. cerevisiae deletion strains, locus YIL125W, strain kgd1, stronger effect = lower value 1.01 | S. cerevisiae deletion strains, locus YIR030C, strain dcg1, stronger effect = lower value 0.986 | S. cerevisiae deletion strains, locus YJL095W, strain BCK1, stronger effect = lower value 1.03 | S. cerevisiae deletion strains, locus YJL134W, strain LCB3, stronger effect = lower value 1.01 | S. cerevisiae deletion strains, locus YJL168C, strain set2, stronger effect = lower value 0.991 | S. cerevisiae deletion strains, locus YJL187C, strain SWE1 (second series), stronger effect = lower value 1 | S. cerevisiae deletion strains, locus YKL009W, strain mrt4, stronger effect = lower value 1.05 | S. cerevisiae deletion strains, locus YKL068W, stronger effect = lower value 0.993 | S. cerevisiae deletion strains, locus YKL085W, strain MDH1 (second series), stronger effect = lower value 0.991 | S. cerevisiae deletion strains, locus YKL085W, strain MDH1, stronger effect = lower value 0.991 | S. cerevisiae deletion strains, locus YKL190W, strain CNB1, stronger effect = lower value 1.01 | S. cerevisiae deletion strains, locus YKR001C, strain vps1, stronger effect = lower value 1.02 | [19] 1.12 | S. cerevisiae deletion strains, locus YLR058C, strain SHM2, stronger effect = lower value 1.04 | S. cerevisiae deletion strains, locus YLR102C, strain apc9, stronger effect = lower value 0.991 | [20] 1.17 | S. cerevisiae deletion strains, locus YLR268W, strain sec22, stronger effect = lower value 1.03 | S. cerevisiae deletion strains, locus YLR330W, strain CHS5, stronger effect = lower value 1.01 | S. cerevisiae deletion strains, locus YLR371W, strain rom2, stronger effect = lower value 1 | S. cerevisiae deletion strains, locus YLR418C, strain cdc73, stronger effect = lower value 0.97 | S. cerevisiae deletion strains, locus YML016C, strain PPZ1, stronger effect = lower value 1.01 | S. cerevisiae deletion strains, locus YML032C, strain rad52, stronger effect = lower value 1 | S. cerevisiae deletion strains, locus YML124C, strain tub3, stronger effect = lower value 0.993 | S. cerevisiae deletion strains, locus YMR078C, strain ctf18, stronger effect = lower value 0.99 | S. cerevisiae deletion strains, locus YMR223W, strain ubp8, stronger effect = lower value 0.989 | [6] 1.01 | [7] 1.09 | S. cerevisiae deletion strains, locus YNL067W, strain RPL9B, stronger effect = lower value 0.997 | [8] 1.01 | S. cerevisiae deletion strains, locus YNL233W, strain BNI4, stronger effect = lower value 0.999 | S. cerevisiae deletion strains, locus YNL250W, strain rad50, stronger effect = lower value 0.962 | S. cerevisiae deletion strains, locus YNL271C, strain bni1, stronger effect = lower value 1 | S. cerevisiae deletion strains, locus YNL298W, strain CLA4, stronger effect = lower value 1.01 | S. cerevisiae deletion strains, locus YNL307C, strain MCK1, stronger effect = lower value 0.999 | S. cerevisiae deletion strains, locus YNR052C, strain pop2, stronger effect = lower value 0.998 | S. cerevisiae deletion strains, locus YOL012C, strain htz1 0.612 | S. cerevisiae deletion strains, locus YOL147C, strain pex11, stronger effect = lower value 0.998 | S. cerevisiae deletion strains, locus YOR061W, strain CKA2, stronger effect = lower value 1.06 | S. cerevisiae deletion strains, locus YOR069W, strain VPS5, stronger effect = lower value 1.01 | S. cerevisiae deletion strains, locus YOR136W, strain idh2, stronger effect = lower value 0.996 | S. cerevisiae deletion strains, locus YOR144C, strain elg1, stronger effect = lower value 1 | S. cerevisiae deletion strains, locus YOR184W, strain ser1, stronger effect = lower value 1.04 | S. cerevisiae deletion strains, locus YOR316C, strain cot1, stronger effect = lower value 0.989 | [14] 1.01 | S. cerevisiae deletion strains, locus YPR119W, strain clb2, stronger effect = lower value 0.987 | S. cerevisiae deletion strains, locus YPR141C, strain kar3, stronger effect = lower value 1 | S. cerevisiae deletion strains, locus YPR163C, strain tif3, stronger effect = lower value 1 | S. cerevisiae deletion strains, locus YPR167C, strain met16, stronger effect = lower value 0.985 | S. cerevisiae deletion strains, strain wtn01, stronger effect = lower value 1.01 | S. cerevisiae strains, strain wild type, stronger effect = lower value 1.04
